Bioassay records from PubChem BioAssay.
An excerpt weighted towards active compounds, which were near 3.6% of everything screened.
HepG2 tox = counter-screen for TGF-b inhibitors: cytotoxicity in HepG2 cells. HepG2 CAGA-GFP viability, ATP luminescence, 18 h. Potency, µM (titrated, usually from 46.1 µM), for the others: at the top dose activity change, negative = cytotoxicity, actives largely listed as cytotoxic. hit rate 0.76% among 410,000. AID 588856
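HepG2 CAGA-GFP cells (1000/well, DMEM with 1% FBS) received compound, then TGF-beta at 500 pg/mL final, and were incubated 18 hours at 37 degrees C. Viability was read by CellTiter-Glo luminescence. Media-only wells were set as complete cell-killing and DMSO as no toxicity.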
Nrf2 ARE act = activates Nrf2 signaling | hit rate 0.31% among 410,000 | AREc32 ARE-luciferase reporter (MCF7-derived line), luminescence, 24 h | Potency, µM (doses to about 46.1 µM), without a hit: at the highest dose activation, usual class: activators | AID 624171; also: % of control where 0% means no effect; nearly all actives have a fitted effect of over 65% in size
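Luciferase luminescence (Steady-Glo, 30 min at room temperature) served as the read-out of ARE activation in AREc32 cells treated with compounds for 24 hr at 37 deg C.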
Nrf2 block = Nrf2 pathway inhibition; Potency, µM (doses to about 46 µM), inactives show top-dose activity change, negative = inhibition, actives largely listed as inhibitors; hit rate 2.1% among 360,000; AID 504444; A549 ARE-Fluc reporter, luciferase luminescence, 18-24 h; also: % is scaled to controls: 0 for no effect and ±100 for the full control effect; nearly all actives have a fitted effect of over 60% in size
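Nrf2 function is reported as luminescence of an ARE-controlled luciferase in A549 cells. Compounds were tested at several concentrations, and a CellTiter-Fluor read on the same wells flagged cytotoxicity.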
A549 viability = counter-screen for Nrf2 inhibitors: cytotoxicity in A549 cells. A549 ARE-Fluc cells, CellTiter-Fluor viability, 18-24 h. Potency, µM (top dose mostly 46 µM), inactives show at the highest dose activity change, negative = cytotoxicity, most hits filed as inhibitors. hit rate 0.16% among 390,000. AID 504648; also: % is scaled to controls: 0 for no effect and ±100 for the full control effect
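A549 ARE_Fluc cells in 5% FBS OPTI-MEM were exposed to compounds in concentration-response for 18-24 h at 37 deg C. Viability was read by CellTiter-Fluor fluorescence (Ex 405/Em 525) after 30 min, before the luciferase read.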
TGFb inhibitor = inhibitors of TGF-b signaling. AID 588855. hit rate 1.2% among 410,000. HepG2 CAGA-GFP TGF-b/SMAD3 reporter, GFP fluorescence, 18 h; TGF-beta stimulated, 500 pg/mL final. Potency, µM (top dose mostly 46.1 µM), for inactives: top-dose activity, negative = inhibition, hits mostly inhibitors; also: % is scaled to controls: 0 for no effect and ±100 for the full control effect; nearly all actives have a fitted effect of over 65% in size
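HEPG2 CAGA-GFP cells (1000/well, DMEM with 1% FBS) were pre-incubated 2 h at 37 degrees C, given compound by pin tool, then stimulated with TGF-beta at 500 pg/mL final for 18 h before per-cell GFP fluorescence imaging.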
* marks the source's active call; other numbers are inactive results; ? = inconclusive; nt = no result given; ! = repeats disagree; [ ] = another dose, or the depositor's remark. Calls follow the shape of the dose curve; as a rule, active = well fitted curve in the direction sought with a large enough effect; inconclusive = small, poorly fitted or top-dose-only effect, or another doubt; inactive = no such curve, though single readings can be large; an effect the other way counts as inactive or inconclusive. Potency is read from the fitted curve at half-maximal effect.

SMILES	HepG2 tox	Nrf2 ARE act	Nrf2 block	A549 viability	TGFb inhibitor
COc1ccccc1NC(=O)CSCC(=O)N1c2ccccc2CCc2ccccc21	6.2%	2.3%	18.4µM*	?	-16.6%
O=C(NCCCN1CCCCC1)c1ccc2c(c1)sc1nc(-c3ccc(F)cc3)cn12	-51.0%	5.4%	?	5.9%	?
COc1ccc(CNCCNC(=O)c2ccco2)c(OC)c1OC	0.1%	0.2%	0.8%	-0.9%	-2.4%
Cc1c(-c2ccccc2)nc(-c2ccccc2)[nH]c1=O	5.1%	2.7%	17.1%	-2.9%	-0.2%
CC(C)(O)C(=O)NN(C(=O)c1ccccc1)c1ccc2ccccc2c1	18.3%	-0.8%	nt	6.0%	-0.7%
Oc1ccc(Nc2nc(-c3ccccc3)nc3ccccc23)cc1	-9.0%	-0.4%	?	-19.3%	-10.1%
Cc1ccc(NC(=O)CN2CCCC2c2cccs2)cc1S(=O)(=O)N1CCCCC1 (configuration not stated)	-32.7%	1.3%	20.6µM*	-15.0%	?
Cc1nn(-c2ccccc2)c2nc(N)c(C#N)c(-c3ccc(C(C)(C)C)cc3)c12	-17.2%	-0.1%	6.2%	?	13.3%
CCCCCOc1ccc(NC(=O)CSc2cccc3cccnc23)cc1	20µM*	?	0.5%	-0.8%	?
O=C1/C(=C/c2cccnc2)CCC/C1=C\c1cccnc1	-98.9%	?	3.7%	-4.2%	3.98µM*
Cc1ccc(/C(N)=N/OC(=O)c2ccco2)cc1	-19.2%	24.5%	?	0.0%	3.2%
COc1ccc(-c2[nH]ncc2CN2CCCC(C(=O)c3ccc(OC)cc3OC)C2)cc1 (configuration not stated)	-0.1%	0.2%	32.3%	2.7%	-3.1%
COc1ccccc1S(=O)(=O)c1ccccc1[N+](=O)[O-]	-0.5%	0.6%	?	-4.0%	?
O=C(NCCc1cccs1)C1CC(c2cccc(F)c2)=NO1 (configuration not stated)	-15.0%	-0.7%	-14.2%	0.0%	-5.4%
COC(=O)Cn1nnnc1-c1nc2cc(C)c(C)cc2[nH]c1=O	nt	11.0%	nt	nt	nt
O=[N+]([O-])c1cc(S(=O)(=O)NCCN2CCOCC2)ccc1Sc1nnnn1-c1ccccc1	-119.4%	?	?	-6.0%	?
Cc1occc1C(=O)N/N=C/c1ccc2c(c1)OCO2	11.2µM*	-1.9%	?	2.1%	0.0%
COc1cccc(-c2csc3ncnc(Sc4nnnn4C)c23)c1	9.6%	?	25.9µM*!	?	?
Cc1cc([N+](=O)[O-])ccc1NCc1ccc2ccccc2c1	-7.3%	-0.5%	-4.7%	-6.7%	20µM*
COc1ccccc1CNc1nc(NCc2ccccc2)nc2ccsc12	-37.3%	-0.5%	nt	nt	17.8µM*
CC1CC(C)CN(C(=O)CN(C)S(=O)(=O)c2ccc3c(c2)c(=O)n(C)c(=O)n3C)C1 (configuration not stated)	0.2%	-0.4%	8.6%	1.2%	-2.5%
CCc1ccc(-n2nc(C)c3c(C(=O)N4CCN(c5ccccc5)CC4)cc(C)nc32)cc1	-34.5%	4.4%	18.4µM*	0.2%	-16.6%
CNC(=O)C(=O)NCC(c1ccc2c(c1)OCO2)N1CCOCC1 (configuration not stated)	7.1%	-0.2%	nt	2.2%	-0.4%
CCSC(=S)c1c(C)[nH]n(-c2ccccc2)c1=O	-74.7%	2.6%	?	?	?
CCOc1ccccc1NC(=O)C(=O)c1cc(C)n(-c2cccc(C)c2C)c1C	-49.4%	4.8%	7.5%	-1.4%	?
SMILES	HepG2 tox	Nrf2 ARE act	Nrf2 block	A549 viability	TGFb inhibitor
O=C(Nc1ccc(S(=O)(=O)NC2=NCCCCC2)cc1)c1ccc(Cl)cc1Cl	-26.6%	-0.5%	16.4µM*	-9.7%	-17.6%
C[C@H](CO)N1C[C@H](C)[C@@H](CN(C)CC2CCCCC2)Oc2c(NC(=O)CCC(F)(F)F)cccc2C1=O	-10.2%	-0.6%	18.4µM*	-26.2%	-0.6%
Clc1ccc2c(NCCNC3CCCCC3)ccnc2c1	12.6µM*	15.5%	2.0%	?	?
CCOC(=O)c1cc(-c2ccc(F)cc2)n(CCC(=O)NC2CCN(Cc3ccccc3)CC2)c1C	12.6µM*	4.2%	-8.9%	?	?
COc1cc(CSc2nnnn2-c2ccc(C)cc2)cc(OC)c1OC	-1.3%	-0.2%	6.51µM*	-8.0%	?
CC(C)=CCC/C(C)=C/CNC(=O)C[C@H]1C[C@H](C(=O)N2CCOCC2)[C@@]2(C)c3[nH]c4cc(-c5ccco5)ccc4c3CCN2C1=O	-77.3%	-2.7%	?	?	12.6µM*
COc1ccc(-c2csc(/C(C#N)=C\c3ccc(O)c([N+](=O)[O-])c3)n2)cc1OC	-16.1%	-0.4%	-21.5%	-13.6%	-14.7%
S=C(Nc1ccccc1)Nc1nc2ccccc2n1CCOc1ccccc1	-44.9%	-2.1%	-20.4%	?	4.8%
Cc1ccc(C)c(N(CC(=O)NC(C)(C)C)C(=O)CCC(=O)Nc2nccs2)c1	-13.4%	-0.1%	3.7%	4.1%	-10.2%
FC(F)(F)c1ccc(N2CCOCC2)c(Nc2nc3ccccc3n3cnnc23)c1	2.8%	6.6%	20.6µM*	16.4µM*	-11.5%
CCc1cc2c(=O)[nH]c(-c3ccccn3)nc2s1	-30.6%	?	?	?	5.01µM*
CCCCN1CC(c2nc3ccccc3n2CCCCOc2cc(C)ccc2C)CC1=O (configuration not stated)	-91.7%	-2.1%	?	15.8%	?
CC(C)c1nnc(NC(=O)CC23CC4CC(CC(C4)C2)C3)s1	-1.7%	0.0%	?	6.4%	-2.4%
C[n+]1ccc(/C=C/c2ccc([N+](C)(C)C)cc2)c2ccccc21	-69.0%	nt	nt	nt	4.47µM*
O=C(Cn1c(=O)n(Cc2ccc(F)cc2)c(=O)c2ccccc21)NCC1CCCO1 (configuration not stated)	10.6%	0.5%	-6.2%	-22.5%	4.6%
CCN(CC)C(=O)c1oc2ccc(S(=O)(=O)N3CCCCCC3)cc2c1C	-19.8%	2.4%	?	-4.9%	?
O=C(Cn1nnc(-c2ccc(CN3CCOCC3)cc2)n1)Nc1nc(-c2ccccc2)cs1	-43.9%	2.1%	16.4µM*	-0.9%	12.6µM*
Cn1nc(C(F)(F)F)c(C(=O)Nc2ccc(F)cc2F)c1Sc1cccc(Cl)c1	-19.6%	-0.1%	18.4µM*	?	-1.8%
COC(=O)c1ccc2nc(Nc3nc4ccc(F)cc4s3)sc2c1	-34.8%	-2.7%	?	0.0%	17.8µM*
COc1ccc(-n2sc3c(c2=S)-c2cc(OC)ccc2NC3(C)C)cc1	-22.8%	2.0%	20.6µM*	-17.8%	6.9%
O=C(CC1C(=O)NCCN1Cc1cccc(Oc2ccccc2)c1)NCCc1ccccn1 (configuration not stated)	-28.5%	2.2%	?	0.3%	-8.6%
CCOc1ccccc1CN1CCc2nc(Nc3ccccc3)ncc2C1	-32.0%	8.4%	nt	1.6%	-10.9%
COc1ccc(OCC(=O)Nc2ccc(N3CCN(C(=O)c4ccco4)CC3)cc2)cc1	-5.6%	0.1%	?	-4.4%	1.4%
